# Results: PubChem BioAssay (NCATS)
# Results filed as inconclusive are left out. Entries that show only a call come without a potency. Activity calls are given as the source filed them. Unless noted, the call rests on the fitted dose curve; in most records, active means well fitted curve in the direction sought with a large enough effect; inconclusive means small, poorly fitted or top-dose-only effect, or another doubt; inactive means no such curve, though single readings can be large; an effect the other way counts as inactive or inconclusive.
# Experiments:
# [1] = AP1 Signaling Pathway (AID 357; active means well fitted curve in either direction with a large enough effect, not every such curve was filed as active;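 further: ME-180 reporter cells stimulated with EGF at its EC50 level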)
# Summary of the method: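 Read-out was the 460nm/530nm emission ratio (excitation 405nm) after CCF4 loading for 2.5 hours at room temperature. Cells carried an AP-1-driven beta-lactamase reporter, were stimulated with EC50 EGF plus compound for 5 hours, and AC50 values came from titrations.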
# [2] = NFAT Signaling Pathway (AID 444; active means well fitted curve in either direction with a large enough effect, not every such curve was filed as active;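 further: carbachol stimulus at about its EC50 of 1 µM final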); details: Jurkat NFAT-bla M1, carbachol, beta-lactamase ratio, 5 h; at 38 µM (top of the series)
# Summary of the method: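 Jurkat cells carrying an NFAT-driven β-lactamase reporter and co-transfected muscarinic M1 receptor were treated with compound plus carbachol (1 uM final, an EC50 level) for 5 h at 37 °C. CCF4 loading followed for 1 h at RT; 460/530 nm ratio gave %activity.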
# [3] = Stat Signaling Pathway (AID 446; active means well fitted curve in either direction with a large enough effect, not every such curve was filed as active;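 further: ME-180 cervical cancer cells given 40 pM IL-6 alongside compound; SIE-controlled beta-lactamase reporter measured as 460/530 nm FRET emission ratio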)
# Summary of the method: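 Emission at 460 and 530 nm (excitation 405 nm) reports SIE-controlled beta-lactamase in ME-180 cells. Cells received compound with 40 pM IL-6 for 5 hrs at 37 C; data scaled between 300 pM IL-6 and 125 nM JAK-inhibitor controls.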
# [4] = biological target: Glucocorticoid receptor (Homo sapiens) (UniProt P04150); assay: GR-GFP Redistribution (AID 450;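 active means compounds whose dose series gives a full or clear partial fitted curve of increased nuclear translocation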; further: potency means the concentration at half of the fitted maximal effect); details: U2OS GR-GFP nuclear translocation, laser cytometry, 2 h
# [5] = biological target: Glucocorticoid receptor (Homo sapiens) (UniProt P04150); assay: GR-EFC Redistribution (AID 451; calls by dose curve; further: potency means the concentration at half of the fitted maximal effect); details: CHO-K1 GR-EFC translocation, beta-gal luminescence, 2 h
# Summary of the method: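 CHO-K1 cells stably expressing nuclear-localized β-gal enzyme acceptor and GR fused C-terminally to the enzyme donor fragment; ligand-driven nuclear translocation restores β-gal by complementation. Compounds titrated up to 46 uM final, 2 h at 37 °C; luminescence read.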
# [6] = biological target: Mitogen-activated protein kinase 10 (Mus musculus) (UniProt Q61831); assay: JNK3 AlphaScreen Assay (AID 530; active means well fitted curve in either direction with a large enough effect, not every such curve was filed as active;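 further: kinase came from lysate of stimulated human HepG2 cells; signal reports phosphorylation of biotinylated GST-cJun 1-79 at Ser73 with 10 µM ATP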)
# Summary of the method: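 Biotinylated GST-cJun(1-79) served as substrate for JNK3 in HepG2 lysates stimulated with IL-1beta and TNF-alpha. ATP was 10 uM final, pH 7.6. Ser73 phosphorylation was quantified by AlphaScreen (680 nm excitation).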
# [7] = biological target: 3',5'-cyclic-AMP phosphodiesterase 4B (Homo sapiens) (UniProt Q07343); assay: qHTS Assay for Inhibitors of PDE-IV (AID 607; active means well fitted activation curve with a large enough effect in the main read-out, with a control signal flat, not every such curve was filed as active)
# Summary of the method: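 The readout is membrane depolarisation from a cAMP-sensing CNG channel, detected with a potential dye at ex 535/em 590. Cells were HEK293-derived (endogenous PDE-IV) at 1000 cells/well, titrated up to 22.9 uM final.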
# [8] = biological target: Guanine nucleotide-binding protein G(i) subunit alpha-1 (Homo sapiens) (UniProt P63096); assay: qHTS Assay for Inhibitors of RGS12 GoLoco Motif Activity (Green Fluorophore) (AID 879);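 further: negative values mean loss of peptide binding seen as reduced polarization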
# Summary of the method: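 A drop in FITC polarization marked displacement of the FITC-tagged RGS12 GoLoco peptide (10 nM) from Gαi1 (50 nM). Compounds were incubated 10 min at room temperature in Tris pH 7.5 buffer containing 150 mM NaCl, 0.1 mM GDP and 0.05% NP40; unlabeled peptide titration served as control.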
# [9] = qHTS Assay for Identification of Small Molecule Antagonists for NFkB Signaling Pathway (AID 895; active means well fitted inhibition curve with a large enough effect in the signal ratio, with a control signal flat, not every such curve was filed as active; the % refers to the signal ratio)
# Summary of the method: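 NFkB-bla ME-180 cervical carcinoma cells with beta-lactamase reporter under NFkB response element; compounds added, then TNF alpha at 10 pM final (EC50), 5 h at 37 C. LiveBLAzer substrate 2 h, room temperature; emission 460/530 nm at 405 nm excitation.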
# [10] = qHTS Assay for Identification of Small Molecule Agonists for Thrombopoietin (TPO) Signaling Pathway (AID 917)
# Summary of the method: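 Cell-based luciferase reporter screen. Mouse Ba/F3 line stably expressing human TPO receptor; IL-3 removed overnight before plating. Co-treatment with compound and EC50 TPO (26 pM), 24 hrs at 37 C, then luminescence.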
# [11] = biological target: Muscarinic acetylcholine receptor M1 (Rattus norvegicus) (UniProt P08482); assay: qHTS Assay for Antagonists of Acetylcholine Muscarinic M1 Receptor: Kinetic Measurement of Intracellular Calcium Response (AID 943);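 further: Fluo-4 calcium signal as peak divided by basal fluorescence over 4 min; nearly all actives have a fitted effect of over 75% in size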
# Summary of the method: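 Quantitative HTS in CHO-M1 (rat receptor) cells: 10 min compound exposure ahead of 100 nM carbachol, Fluo-4 fluorescence followed 4 min, value expressed as peak-to-basal ratio.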
# [12] = biological target: Muscarinic acetylcholine receptor M1 (Rattus norvegicus) (UniProt P08482); assay: qHTS Assay for Antagonists of Acetylcholine Muscarinic M1 Receptor: Measurement of IP-One Response (AID 944); further: nearly all actives have a fitted effect of over 75% in size
# Summary of the method: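 Antagonism was measured as loss of carbachol-driven (EC80) IP1 accumulation in CHO cells carrying rat M1, using a homogeneous IP-One TR-FRET kit read at 620 and 665 nm.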
# [13] = biological target: Pyruvate kinase (Leishmania mexicana) (UniProt Q27686); assay: qHTS Validation Assay for Inhibitors of Leishmania Mexicana Pyruvate Kinase (AID 945)
# Summary of the method: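 LmPYK E451W 0.2 nM; 0.5 mM PEP, 0.1 mM ADP, 7 mM MgCl2, 50 mM KCl, imidazole pH 7.2, 0.01% Tween 20, 0.05% BSA; 1 h RT; PKLight luminescence; DMSO-normalized.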
# [14] = biological target: Pyruvate kinase PKM (Homo sapiens) (UniProt P14618); assay: qHTS Assay for Activators of Human Muscle Pyruvate Kinase (AID 954; active means well fitted curve in the direction sought with a large enough effect, not every such curve was filed as active)
# Summary of the method: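 PKM2, human, >95% pure, 0.1 nM; PEP 0.5 mM (Km), ADP 0.1 mM; 50 mM imidazole pH 7.2, 50 mM KCl, 0.01% Tween 20, 0.05% BSA; 1 h RT; luciferase luminescence readout.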
# [15] = biological target: Alpha-galactosidase (Coffea arabica) (UniProt Q42656); assay: Counterscreen for Glucocerebrosidase Inhibitors: qHTS Assay for Coffee Bean alpha-Galactosidase at pH 4.5 (AID 957)
# Summary of the method: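 Quantitative HTS of compounds (0.7 nM to 77 uM) against coffee bean alpha-galactosidase at pH 4.5, measuring 4-methylumbelliferone fluorescence released from 80 uM substrate.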
# [16] = biological target: alpha-glucosidase (Oryza sativa, rice) (UniProt Q653V4); assay: Counterscreen for Glucocerebrosidase Inhibitors: qHTS Assay for Rice alpha-Glucosidase at pH 5.0 (AID 997)
# Summary of the method: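 Endpoint fluorogenic assay at pH 5.0: compounds (0.7 nM to 77 uM) titrated against 4 nM rice enzyme and 400 uM 4-MU-alpha-glucoside for 20 min at room temperature; NaOH/glycine stop, read ex 365/em 440 nm, Hill-fitted AC50.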
# [17] = biological target: Alpha-galactosidase (Coffea arabica) (UniProt Q42656); assay: Counterscreen for Glucocerebrosidase Inhibitors: qHTS Assay for Coffee Bean alpha-Galactosidase at pH 5.9 (AID 998)
# Summary of the method: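 In 50 mM citric acid pH 5.9 with 0.005% Tween-20, coffee bean enzyme hydrolyses 80 uM 4-MU alpha-D-galactopyranoside over 20 min at RT. Activity is normalized to controls; AC50 comes from Hill-modelled concentration-response data.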
# [18] = qHTS Assay for Lipid Storage Modulators (AID 1519; calls by dose curve); details: Drosophila S3 cells, BODIPY lipid droplet/cell ratio, laser cytometry, cells loaded with oleic acid
# Summary of the method: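 Cells seeded at 5,000 per well were treated with compounds over a concentration series and loaded with oleic acid (400 uM, as added). Lipid droplet fluorescence (488 nm excitation, 500-530 nm channel) was read by laser-scanning cytometry and normalized to 20 uM Triacsin C.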
# [19] = biological target: Ubiquitin carboxyl-terminal hydrolase 1 (Homo sapiens) (UniProt O94782); assay: Inhibitors of USP1/UAF1: Pilot qHTS (AID 504865);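 further: rhodamine fluorescence freed from ubiquitin-rhodamine substrate followed over time; top concentration of the series differs between compounds; nearly all actives have a fitted effect of over 35% in size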
# Summary of the method: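 In 50mM HEPES pH 7.8 containing 0.5mM EDTA, 1mM TCEP, 0.1 mg/ml BSA and 0.01% Tween-20, 1nM USP1/UAF1 is exposed to compound for 15 min, then Ub-Rho (150nM final) is added and fluorescence is read over time.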
# [20] = biological target: DNA dC->dU-editing enzyme APOBEC-3G (Homo sapiens) (UniProt Q9HC16); assay: qHTS for inhibitors of Vif-A3G interactions: Validation (AID 588379)
# Summary of the method: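 Yellow fluorescence (Ex 488, Em 500-530) of Vif-coexpressing HeLa A3G-eYFP cells, scanned by Acumen cytometer, reports blocked A3G degradation. Cells plated at 700/well overnight at 37 deg C before compound addition, then a further overnight compound incubation at 37 deg C.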
# [21] = Primary qHTS for small molecule stabilizers of the endoplasmic reticulum resident proteome: Secreted ER Calcium Modulated Protein (SERCaMP) assay (AID 1508630)
# Summary of the method: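 The SH-SY5Y reporter protocol was run at 3 concentrations up to 38.3 uM (primary) or 11 concentrations (follow-up): 16 h compound, 100 nM thapsigargin for 4 h, then extracellular luciferase luminescence.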
# Glucocorticoid receptor (Homo sapiens), sequence (P04150 whole entry, looked up, the tested form may be a part): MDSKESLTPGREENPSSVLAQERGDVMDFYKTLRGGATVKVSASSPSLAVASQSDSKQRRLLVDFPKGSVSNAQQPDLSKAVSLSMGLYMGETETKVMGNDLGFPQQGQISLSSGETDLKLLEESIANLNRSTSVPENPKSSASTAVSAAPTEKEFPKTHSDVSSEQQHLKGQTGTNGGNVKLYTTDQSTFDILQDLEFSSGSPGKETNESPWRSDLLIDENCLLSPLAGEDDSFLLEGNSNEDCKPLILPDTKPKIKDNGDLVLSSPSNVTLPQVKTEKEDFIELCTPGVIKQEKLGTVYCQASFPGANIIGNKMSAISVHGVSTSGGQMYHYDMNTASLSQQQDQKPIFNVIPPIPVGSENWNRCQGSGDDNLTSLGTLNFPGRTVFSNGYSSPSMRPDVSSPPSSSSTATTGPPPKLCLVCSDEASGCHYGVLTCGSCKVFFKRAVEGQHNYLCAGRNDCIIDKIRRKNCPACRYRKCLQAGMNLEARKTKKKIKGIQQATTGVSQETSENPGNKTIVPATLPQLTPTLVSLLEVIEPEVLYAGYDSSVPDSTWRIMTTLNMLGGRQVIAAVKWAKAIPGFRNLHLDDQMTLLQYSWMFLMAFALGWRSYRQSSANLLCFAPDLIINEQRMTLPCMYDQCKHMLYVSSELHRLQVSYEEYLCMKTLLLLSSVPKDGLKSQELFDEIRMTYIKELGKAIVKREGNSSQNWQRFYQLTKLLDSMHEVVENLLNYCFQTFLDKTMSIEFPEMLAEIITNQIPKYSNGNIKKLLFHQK
# 3',5'-cyclic-AMP phosphodiesterase 4B (Homo sapiens), sequence (Q07343 whole entry, looked up): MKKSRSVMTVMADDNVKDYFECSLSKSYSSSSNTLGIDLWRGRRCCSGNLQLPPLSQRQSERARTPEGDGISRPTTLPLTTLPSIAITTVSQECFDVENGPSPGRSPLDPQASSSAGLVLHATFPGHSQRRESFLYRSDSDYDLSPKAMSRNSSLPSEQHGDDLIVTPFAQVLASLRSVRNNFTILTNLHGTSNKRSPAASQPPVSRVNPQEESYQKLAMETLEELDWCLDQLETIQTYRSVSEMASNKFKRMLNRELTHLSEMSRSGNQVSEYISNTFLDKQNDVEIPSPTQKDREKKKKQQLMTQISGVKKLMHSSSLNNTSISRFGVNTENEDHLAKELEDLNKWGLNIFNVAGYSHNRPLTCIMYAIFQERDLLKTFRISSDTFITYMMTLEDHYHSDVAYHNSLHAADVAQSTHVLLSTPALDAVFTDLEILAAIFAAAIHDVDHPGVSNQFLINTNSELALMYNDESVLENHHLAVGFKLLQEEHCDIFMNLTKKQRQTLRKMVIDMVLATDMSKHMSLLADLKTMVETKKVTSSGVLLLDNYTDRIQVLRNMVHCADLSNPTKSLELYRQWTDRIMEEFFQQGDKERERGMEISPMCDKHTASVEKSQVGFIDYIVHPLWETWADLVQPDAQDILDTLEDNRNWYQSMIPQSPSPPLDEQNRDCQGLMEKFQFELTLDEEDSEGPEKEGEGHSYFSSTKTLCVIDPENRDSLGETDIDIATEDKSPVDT
# DNA dC->dU-editing enzyme APOBEC-3G (Homo sapiens), sequence (Q9HC16 whole entry, looked up): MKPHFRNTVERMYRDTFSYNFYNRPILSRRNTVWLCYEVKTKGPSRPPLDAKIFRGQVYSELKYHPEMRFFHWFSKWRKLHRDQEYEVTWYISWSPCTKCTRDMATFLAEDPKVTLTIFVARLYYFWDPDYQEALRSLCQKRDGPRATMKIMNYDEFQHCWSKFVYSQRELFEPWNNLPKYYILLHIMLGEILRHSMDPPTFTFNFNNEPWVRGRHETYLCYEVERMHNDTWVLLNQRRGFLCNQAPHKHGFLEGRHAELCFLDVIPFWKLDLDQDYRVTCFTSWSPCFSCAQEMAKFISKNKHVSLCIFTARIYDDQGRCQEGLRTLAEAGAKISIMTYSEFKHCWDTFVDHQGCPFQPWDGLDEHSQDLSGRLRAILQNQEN
# Muscarinic acetylcholine receptor M1 (Rattus norvegicus), sequence (P08482 whole entry, looked up): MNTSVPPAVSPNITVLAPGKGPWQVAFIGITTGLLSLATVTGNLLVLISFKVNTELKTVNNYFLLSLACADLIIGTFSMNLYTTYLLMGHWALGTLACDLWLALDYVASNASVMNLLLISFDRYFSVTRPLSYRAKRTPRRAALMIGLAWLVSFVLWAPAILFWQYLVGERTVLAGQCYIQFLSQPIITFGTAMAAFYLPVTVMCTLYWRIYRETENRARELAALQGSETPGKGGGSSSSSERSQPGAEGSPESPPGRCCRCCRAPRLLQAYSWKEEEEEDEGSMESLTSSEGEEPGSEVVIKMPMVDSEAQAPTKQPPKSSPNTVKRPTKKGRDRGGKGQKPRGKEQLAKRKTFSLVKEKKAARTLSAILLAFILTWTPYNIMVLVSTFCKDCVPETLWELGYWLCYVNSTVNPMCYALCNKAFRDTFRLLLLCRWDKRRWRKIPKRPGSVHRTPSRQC
# Alpha-galactosidase (Coffea arabica), sequence (Q42656 whole entry, looked up): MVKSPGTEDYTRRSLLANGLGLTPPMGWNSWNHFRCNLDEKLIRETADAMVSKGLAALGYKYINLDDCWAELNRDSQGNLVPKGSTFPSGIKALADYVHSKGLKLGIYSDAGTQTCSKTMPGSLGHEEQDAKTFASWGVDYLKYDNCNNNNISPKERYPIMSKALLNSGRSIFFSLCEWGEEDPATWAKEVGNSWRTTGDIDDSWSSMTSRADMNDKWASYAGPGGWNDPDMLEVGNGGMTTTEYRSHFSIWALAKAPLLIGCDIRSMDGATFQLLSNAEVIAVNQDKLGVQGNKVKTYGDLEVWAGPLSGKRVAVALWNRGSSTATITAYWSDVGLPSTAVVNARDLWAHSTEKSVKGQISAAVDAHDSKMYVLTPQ
# Pyruvate kinase PKM (Homo sapiens), sequence (P14618 whole entry, looked up): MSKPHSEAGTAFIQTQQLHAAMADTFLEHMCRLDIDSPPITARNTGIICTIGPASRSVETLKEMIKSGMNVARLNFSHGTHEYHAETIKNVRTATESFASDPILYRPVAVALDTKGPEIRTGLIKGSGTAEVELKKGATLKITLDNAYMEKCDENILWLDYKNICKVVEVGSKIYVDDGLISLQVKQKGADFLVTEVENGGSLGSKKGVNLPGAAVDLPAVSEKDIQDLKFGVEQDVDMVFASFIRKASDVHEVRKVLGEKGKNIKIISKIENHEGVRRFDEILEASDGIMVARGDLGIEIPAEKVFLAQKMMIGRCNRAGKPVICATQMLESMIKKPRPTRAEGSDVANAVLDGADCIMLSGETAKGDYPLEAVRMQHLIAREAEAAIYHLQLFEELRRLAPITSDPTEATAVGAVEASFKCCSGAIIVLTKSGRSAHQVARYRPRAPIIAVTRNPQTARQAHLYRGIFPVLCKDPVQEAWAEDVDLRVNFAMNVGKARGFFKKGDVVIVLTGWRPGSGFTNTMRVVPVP
# Pyruvate kinase (Leishmania mexicana), sequence (Q27686 2-499 E452W): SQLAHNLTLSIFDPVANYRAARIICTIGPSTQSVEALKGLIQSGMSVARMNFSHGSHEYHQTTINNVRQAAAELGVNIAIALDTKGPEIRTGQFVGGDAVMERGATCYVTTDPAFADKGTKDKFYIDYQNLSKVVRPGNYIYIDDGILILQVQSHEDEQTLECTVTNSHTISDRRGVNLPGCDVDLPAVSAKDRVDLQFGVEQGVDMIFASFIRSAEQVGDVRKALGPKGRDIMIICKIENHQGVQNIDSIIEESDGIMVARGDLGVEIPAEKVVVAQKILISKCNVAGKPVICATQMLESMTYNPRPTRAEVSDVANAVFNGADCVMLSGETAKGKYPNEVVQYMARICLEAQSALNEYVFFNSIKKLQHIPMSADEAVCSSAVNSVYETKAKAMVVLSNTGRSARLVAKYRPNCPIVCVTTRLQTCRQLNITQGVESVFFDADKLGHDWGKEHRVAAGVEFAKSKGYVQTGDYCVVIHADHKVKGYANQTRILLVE
# Guanine nucleotide-binding protein G(i) subunit alpha-1 (Homo sapiens), sequence (P63096 whole entry, looked up): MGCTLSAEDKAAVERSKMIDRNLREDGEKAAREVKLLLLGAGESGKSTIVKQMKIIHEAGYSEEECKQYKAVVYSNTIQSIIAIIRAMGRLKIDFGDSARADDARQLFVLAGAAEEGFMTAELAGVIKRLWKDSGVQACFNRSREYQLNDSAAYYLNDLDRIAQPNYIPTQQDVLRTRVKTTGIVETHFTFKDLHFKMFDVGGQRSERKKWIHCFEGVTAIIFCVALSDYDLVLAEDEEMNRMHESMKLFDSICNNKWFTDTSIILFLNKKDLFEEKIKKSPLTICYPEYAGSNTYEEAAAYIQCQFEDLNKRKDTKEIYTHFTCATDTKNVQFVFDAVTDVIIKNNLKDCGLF
# Ubiquitin carboxyl-terminal hydrolase 1 (Homo sapiens), sequence (O94782 whole entry, looked up): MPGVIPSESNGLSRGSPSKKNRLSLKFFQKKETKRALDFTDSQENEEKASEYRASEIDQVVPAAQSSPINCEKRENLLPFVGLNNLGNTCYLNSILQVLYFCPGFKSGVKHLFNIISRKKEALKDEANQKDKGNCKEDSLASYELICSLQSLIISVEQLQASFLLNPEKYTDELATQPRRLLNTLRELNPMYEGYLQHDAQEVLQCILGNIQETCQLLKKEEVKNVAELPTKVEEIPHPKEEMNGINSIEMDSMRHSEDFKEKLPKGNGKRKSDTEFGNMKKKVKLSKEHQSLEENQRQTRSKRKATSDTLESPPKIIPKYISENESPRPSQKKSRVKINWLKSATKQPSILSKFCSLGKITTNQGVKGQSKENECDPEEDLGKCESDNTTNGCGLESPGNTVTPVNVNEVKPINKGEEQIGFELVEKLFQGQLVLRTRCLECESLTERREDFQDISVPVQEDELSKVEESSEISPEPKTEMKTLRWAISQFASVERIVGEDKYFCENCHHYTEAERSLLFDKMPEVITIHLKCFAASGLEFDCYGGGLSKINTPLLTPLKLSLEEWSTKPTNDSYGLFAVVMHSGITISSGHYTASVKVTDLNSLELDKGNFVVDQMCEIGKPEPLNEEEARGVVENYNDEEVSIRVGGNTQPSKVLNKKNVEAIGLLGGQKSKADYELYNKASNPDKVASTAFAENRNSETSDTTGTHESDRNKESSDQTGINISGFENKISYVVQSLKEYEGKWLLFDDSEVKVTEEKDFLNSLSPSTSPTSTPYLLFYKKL
compound,measurement,setting,value
N[C@H](CCP(=O)(O)O)C(=O)O,outcome,[1],inactive
same,"activity change, negative = inhibition",[2],13.5% (inactive)
same,outcome,[3],inactive
same,Potency,[4],> 46 µM (inactive)
same,Potency,[5],> 46 µM (inactive)
same,outcome,[6],inactive
same,Potency,[7],inactive
same,outcome,[8],inactive
same,Potency,[9],inactive
same,outcome,[10],inactive
same,Potency,[11],inactive
same,Potency,[12],inactive
same,outcome,[13],inactive
same,outcome,[14],inactive
same,outcome,[15],inactive
same,outcome,[16],inactive
same,outcome,[17],inactive
same,"activity change, negative = inhibition",[18]; at 57.5 µM (top of the series),2.56% (inactive)
same,max response,[18]; measured here: cell count channel max response,21.6%
same,max response,[18]; measured here: lipid channel max response,21.4%
same,Potency,[19],inactive
same,Potency,[20],inactive
same,Potency,[21],inactive
